Experimental data taken from ChEMBL document CHEMBL3988442, “University of Dundee, Small-Polar-MMV Screening Library” (2021).
For some of these results: Measured potencies and affinities stand elsewhere.

Tests used:
Parameters in all cases: scale not given: direction of the effect not stated beside the values
[1] = target: Protein translocase subunit SecA (Escherichia coli (strain K12)) (UniProt P10408); experiment: Assay to Identify E. coli SecA ATPase Inhibitors; format: functional; settings: 30 µM
[2] = target: T1, Ubiquitin-activating enzyme e1, putative (Leishmania donovani (strain BPK282A1)) (UniProt E9BSI1); experiment: Leishmania donovani Ubiquitin Activating Enzyme (LdE1); format: functional; settings: 30 µM
T1 sequence (whole entry): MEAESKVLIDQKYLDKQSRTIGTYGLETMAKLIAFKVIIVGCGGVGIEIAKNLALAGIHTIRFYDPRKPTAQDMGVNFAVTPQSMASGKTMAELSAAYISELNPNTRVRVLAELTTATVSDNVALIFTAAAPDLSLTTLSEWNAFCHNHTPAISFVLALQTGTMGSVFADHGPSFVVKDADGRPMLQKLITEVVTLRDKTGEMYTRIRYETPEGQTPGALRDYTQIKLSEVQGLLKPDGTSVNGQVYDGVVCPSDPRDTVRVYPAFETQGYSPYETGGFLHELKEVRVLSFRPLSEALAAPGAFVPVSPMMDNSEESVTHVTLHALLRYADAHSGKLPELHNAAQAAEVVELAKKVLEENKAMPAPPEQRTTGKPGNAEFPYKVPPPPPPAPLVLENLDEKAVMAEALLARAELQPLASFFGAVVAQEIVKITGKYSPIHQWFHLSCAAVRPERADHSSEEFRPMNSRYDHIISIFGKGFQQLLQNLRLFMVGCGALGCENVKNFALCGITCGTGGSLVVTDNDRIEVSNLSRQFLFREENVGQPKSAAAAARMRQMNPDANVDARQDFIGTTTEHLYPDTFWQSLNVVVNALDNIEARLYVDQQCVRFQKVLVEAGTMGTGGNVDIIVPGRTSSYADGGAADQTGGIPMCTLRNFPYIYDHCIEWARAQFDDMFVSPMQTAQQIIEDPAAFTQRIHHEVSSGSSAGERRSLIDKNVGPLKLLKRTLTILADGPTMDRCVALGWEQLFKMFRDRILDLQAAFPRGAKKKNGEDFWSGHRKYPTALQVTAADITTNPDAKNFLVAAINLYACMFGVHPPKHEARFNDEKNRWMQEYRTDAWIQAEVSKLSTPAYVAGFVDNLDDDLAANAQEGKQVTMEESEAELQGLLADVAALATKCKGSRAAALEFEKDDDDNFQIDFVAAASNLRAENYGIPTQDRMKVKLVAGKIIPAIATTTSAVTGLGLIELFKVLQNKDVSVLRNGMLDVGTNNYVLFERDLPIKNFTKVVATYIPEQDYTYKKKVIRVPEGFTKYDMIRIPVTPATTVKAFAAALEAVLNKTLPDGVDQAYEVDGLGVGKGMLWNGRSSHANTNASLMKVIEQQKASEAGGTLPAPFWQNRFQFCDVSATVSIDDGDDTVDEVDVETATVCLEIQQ

[3] = target: AMP-activated protein kinase, AMPK (Homo sapiens) (UniProt P54646+O43741+P54619+Q9UGJ0+Q9Y478+Q13131+Q9UGI9); experiment: AMP-dependent Kinase enzyme assay. An in vitro enzyme assay that detects ADP turnover that is directly proportional to AMPK activity. This uses naive AMPK that is activated during the assay with MK-8722; format: functional; settings: 30 µM
[4] = target: Sialic acid-binding Ig-like lectin 9 (Homo sapiens) (UniProt Q9Y336); experiment: Hs-Siglec9 ALPHAscreen SOP 20170721; settings: 10 µM
Trypanosoma cruzi = experiment: Trypanosoma cruzi phosphomannomutase and mannose-1-phosphate guanylyltransferase assay; format: functional; settings: 10 µM
[5] = target: T2, Arginase-2, mitochondrial (Homo sapiens) (UniProt P78540); experiment: in vitro enzyme assay to detect the production of urea directly proportional to the activity of Arginase II; format: functional; settings: 33.3 µM; also: in the data most compounds retested in dose-response had high values
T2 sequence (whole entry): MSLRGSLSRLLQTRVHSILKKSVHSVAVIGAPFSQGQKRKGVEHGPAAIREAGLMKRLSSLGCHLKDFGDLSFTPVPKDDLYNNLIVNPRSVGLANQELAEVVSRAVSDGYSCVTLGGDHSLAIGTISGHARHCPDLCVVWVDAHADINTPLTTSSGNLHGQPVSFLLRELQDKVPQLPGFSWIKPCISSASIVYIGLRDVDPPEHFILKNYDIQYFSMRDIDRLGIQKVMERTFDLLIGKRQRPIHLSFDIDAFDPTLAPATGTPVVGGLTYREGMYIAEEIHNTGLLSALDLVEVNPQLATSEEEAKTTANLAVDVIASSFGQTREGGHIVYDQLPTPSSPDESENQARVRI

[6] = target: T3, Proteasome subunit beta (Trypanosoma cruzi) (UniProt O96673); experiment: Trypanosoma cruzi proteasome chymotrypsin-like activity (TcProtChymo) assay.; also: in the data most compounds retested in dose-response had high values; format: functional; settings: 9.37 µM
T3 sequence (whole entry): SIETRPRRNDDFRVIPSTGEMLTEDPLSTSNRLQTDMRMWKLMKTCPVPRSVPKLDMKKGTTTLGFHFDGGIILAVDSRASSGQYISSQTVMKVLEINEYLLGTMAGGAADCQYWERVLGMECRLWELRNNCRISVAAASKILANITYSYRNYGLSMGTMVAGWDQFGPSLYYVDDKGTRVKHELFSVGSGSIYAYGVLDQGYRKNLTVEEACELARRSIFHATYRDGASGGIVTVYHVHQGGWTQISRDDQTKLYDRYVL

Homo sapiens = organism: Homo sapiens; experiment: To identify inhibition of the IFN signalling (Jak-Stat) pathway via expression of an eGFP reporter gene under the control of an IFN-stimulated response element (ISRE) containing MxA promoter.; format: functional; settings: 30 µM
[7] = target: T4, Tyrosyl-tRNA synthetase, putative (Trypanosoma cruzi (strain CL Brener)) (UniProt Q4DSP6); experiment: Trypanosoma cruzi tyrosyl tRNA synthetase (TcYRS) _High Tyrosine SOP; format: functional; settings: 30 µM; also: in the data most compounds retested in dose-response had high values
T4 sequence (whole entry): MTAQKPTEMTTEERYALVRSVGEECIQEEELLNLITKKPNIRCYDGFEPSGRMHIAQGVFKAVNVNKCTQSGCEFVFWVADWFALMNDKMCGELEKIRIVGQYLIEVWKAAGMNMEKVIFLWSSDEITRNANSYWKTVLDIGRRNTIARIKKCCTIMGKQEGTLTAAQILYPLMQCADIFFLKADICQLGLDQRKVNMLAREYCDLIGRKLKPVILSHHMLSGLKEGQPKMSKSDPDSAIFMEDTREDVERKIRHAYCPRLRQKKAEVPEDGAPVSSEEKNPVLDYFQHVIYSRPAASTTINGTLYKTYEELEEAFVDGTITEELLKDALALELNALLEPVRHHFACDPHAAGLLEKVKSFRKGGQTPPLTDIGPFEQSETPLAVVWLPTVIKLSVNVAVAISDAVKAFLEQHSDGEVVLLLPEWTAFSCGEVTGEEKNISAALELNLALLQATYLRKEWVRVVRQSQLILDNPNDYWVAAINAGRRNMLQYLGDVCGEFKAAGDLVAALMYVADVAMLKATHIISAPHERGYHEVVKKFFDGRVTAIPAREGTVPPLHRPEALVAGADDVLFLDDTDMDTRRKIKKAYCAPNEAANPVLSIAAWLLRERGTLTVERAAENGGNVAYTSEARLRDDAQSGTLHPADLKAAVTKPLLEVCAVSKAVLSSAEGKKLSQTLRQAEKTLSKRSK

[8] = target: T4, Tyrosyl-tRNA synthetase, putative (Trypanosoma cruzi (strain CL Brener)); experiment: Trypanosoma cruzi tyrosyl tRNA synthetase (TcYRS) SOP; format: functional; settings: 30 µM
[9] = target: Chromo domain-containing protein 1 (Saccharomyces cerevisiae (strain ATCC 204508 / S288c) (Baker's yeast)) (UniProt P32657); experiment: ScCHD-1 Enzyme Inhibition Assay; format: functional; settings: 30 µM; also: in the data most compounds retested in dose-response had high values
Chain of Chromo domain-containing protein 1 (Saccharomyces cerevisiae (strain ATCC 204508 / S288c) (Baker's yeast)) (P32657 whole entry, the tested form may be a part): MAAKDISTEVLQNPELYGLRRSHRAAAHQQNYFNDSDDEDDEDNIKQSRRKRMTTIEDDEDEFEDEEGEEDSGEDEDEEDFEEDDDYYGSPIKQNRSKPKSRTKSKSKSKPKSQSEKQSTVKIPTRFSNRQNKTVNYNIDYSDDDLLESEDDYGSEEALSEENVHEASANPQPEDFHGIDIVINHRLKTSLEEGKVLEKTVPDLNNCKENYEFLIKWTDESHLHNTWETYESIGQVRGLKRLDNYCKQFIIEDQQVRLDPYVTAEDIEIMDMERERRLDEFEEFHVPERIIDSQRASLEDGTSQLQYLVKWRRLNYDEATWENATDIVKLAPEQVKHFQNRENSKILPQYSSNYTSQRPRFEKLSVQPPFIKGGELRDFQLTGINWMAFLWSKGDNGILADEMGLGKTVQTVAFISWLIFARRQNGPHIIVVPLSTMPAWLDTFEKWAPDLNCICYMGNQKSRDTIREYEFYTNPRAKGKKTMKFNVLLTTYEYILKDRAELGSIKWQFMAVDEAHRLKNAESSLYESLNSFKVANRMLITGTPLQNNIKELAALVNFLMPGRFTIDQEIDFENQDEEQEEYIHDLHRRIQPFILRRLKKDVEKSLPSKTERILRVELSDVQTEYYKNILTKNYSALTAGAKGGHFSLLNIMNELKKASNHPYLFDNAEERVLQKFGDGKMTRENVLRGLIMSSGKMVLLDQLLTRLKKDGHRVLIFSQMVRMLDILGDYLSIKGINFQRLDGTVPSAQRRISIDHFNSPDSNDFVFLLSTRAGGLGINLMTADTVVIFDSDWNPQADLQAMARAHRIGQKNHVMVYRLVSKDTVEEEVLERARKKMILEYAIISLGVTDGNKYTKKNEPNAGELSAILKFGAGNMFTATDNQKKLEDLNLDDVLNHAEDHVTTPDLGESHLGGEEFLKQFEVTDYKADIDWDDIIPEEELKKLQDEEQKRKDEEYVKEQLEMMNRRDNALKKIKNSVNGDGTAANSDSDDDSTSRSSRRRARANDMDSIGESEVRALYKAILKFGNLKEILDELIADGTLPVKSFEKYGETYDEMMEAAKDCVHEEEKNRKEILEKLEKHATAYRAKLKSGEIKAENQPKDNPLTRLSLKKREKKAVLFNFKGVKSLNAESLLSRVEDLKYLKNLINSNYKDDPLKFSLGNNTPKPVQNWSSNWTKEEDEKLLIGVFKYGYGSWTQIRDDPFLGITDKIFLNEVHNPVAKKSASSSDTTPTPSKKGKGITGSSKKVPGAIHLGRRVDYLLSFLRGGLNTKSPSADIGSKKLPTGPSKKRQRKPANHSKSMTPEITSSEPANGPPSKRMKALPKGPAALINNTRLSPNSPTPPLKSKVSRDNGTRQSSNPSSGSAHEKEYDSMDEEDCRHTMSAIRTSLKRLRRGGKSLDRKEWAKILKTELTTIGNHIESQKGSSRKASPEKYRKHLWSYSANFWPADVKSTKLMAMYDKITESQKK

Chain of Sialic acid-binding Ig-like lectin 9 (Homo sapiens) (Q9Y336 whole entry): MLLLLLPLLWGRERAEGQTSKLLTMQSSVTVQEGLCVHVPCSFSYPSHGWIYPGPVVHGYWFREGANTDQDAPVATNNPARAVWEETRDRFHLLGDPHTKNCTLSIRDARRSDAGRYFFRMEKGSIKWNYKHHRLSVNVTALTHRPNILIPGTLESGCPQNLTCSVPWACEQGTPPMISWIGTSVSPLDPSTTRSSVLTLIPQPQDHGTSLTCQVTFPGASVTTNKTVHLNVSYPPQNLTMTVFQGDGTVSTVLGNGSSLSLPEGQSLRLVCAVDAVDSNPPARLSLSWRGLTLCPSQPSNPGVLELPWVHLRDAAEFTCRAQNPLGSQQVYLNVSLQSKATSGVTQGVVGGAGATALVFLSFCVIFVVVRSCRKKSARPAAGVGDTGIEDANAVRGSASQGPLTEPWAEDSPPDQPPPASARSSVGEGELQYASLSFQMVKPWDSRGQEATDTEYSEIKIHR
Chain of Protein translocase subunit SecA (Escherichia coli (strain K12)) (P10408 whole entry): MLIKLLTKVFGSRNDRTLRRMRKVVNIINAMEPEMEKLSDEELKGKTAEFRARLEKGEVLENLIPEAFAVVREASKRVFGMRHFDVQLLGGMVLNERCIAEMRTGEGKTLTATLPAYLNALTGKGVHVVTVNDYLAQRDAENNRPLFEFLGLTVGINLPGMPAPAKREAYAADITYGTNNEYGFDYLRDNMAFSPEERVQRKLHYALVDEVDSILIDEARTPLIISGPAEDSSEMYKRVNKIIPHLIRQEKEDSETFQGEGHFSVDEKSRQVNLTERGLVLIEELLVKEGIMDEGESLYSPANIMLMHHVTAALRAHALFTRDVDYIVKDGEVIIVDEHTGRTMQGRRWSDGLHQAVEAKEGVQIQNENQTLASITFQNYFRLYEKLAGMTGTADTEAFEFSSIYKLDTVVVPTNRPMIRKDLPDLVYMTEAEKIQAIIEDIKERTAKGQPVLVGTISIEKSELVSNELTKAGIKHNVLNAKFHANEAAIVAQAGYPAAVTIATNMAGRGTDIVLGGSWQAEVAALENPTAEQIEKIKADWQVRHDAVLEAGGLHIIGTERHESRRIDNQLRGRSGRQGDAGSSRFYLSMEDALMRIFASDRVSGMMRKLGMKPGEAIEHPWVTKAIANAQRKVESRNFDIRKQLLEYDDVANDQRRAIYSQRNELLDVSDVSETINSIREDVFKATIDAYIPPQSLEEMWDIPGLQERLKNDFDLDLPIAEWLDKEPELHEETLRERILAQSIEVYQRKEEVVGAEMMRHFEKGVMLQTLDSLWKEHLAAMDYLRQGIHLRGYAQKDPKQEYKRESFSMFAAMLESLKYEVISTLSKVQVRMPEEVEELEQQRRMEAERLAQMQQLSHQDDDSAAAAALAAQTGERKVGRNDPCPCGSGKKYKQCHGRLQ

Row | SMILES | Percent Effect [1] | Percent Effect [2] | Percent Effect [3] | Percent Effect [4] | Percent Effect (Trypanosoma cruzi) | Percent Effect [5] | Percent Effect [6] | Percent Effect (Homo sapiens) | Percent Effect [7] | Percent Effect [8] | Percent Effect [9]
1 | O=C(c1ccco1)N1CCCC(c2cc(C(F)F)n3ncnc3n2)C1 (stereo not given) | -1.42% | 4.05% | 9.33% | 28.2% | -8.5% | 3.02% | 3.9% | 7.52% | 0% | 3.9% | 3.66%
2 | COC(=O)N1CCc2ccc(NC(=O)c3cn(C)nn3)cc2C1 | -6.1% | 10.4% | 2.87% | 5.76% | 2.07% | -49.7% | 9.92% | 12.5% | 5.29% | 8.97% | 90.7%
3 | COc1ccc(OCCCNC(=O)NCc2csc(C)n2)cc1 | -3.63% | 16.2% | 2.75% | -5.68% | 0.65% | -4.62% | 7.54% | 20.4% | 8.91% | 15.8% | -3.66%
4 | COCCN1C[C@H]2CC[C@@]3(N=C(C)N(CC4CC4)C3=O)[C@H]2C1 | -4.99% | 5.41% | 1.81% | -4.12% | -0.391% | -0.417% | 8.71% | 7.83% | 6.93% | 8.54% | 1.06%
5 | CN(Cc1ccco1)Cc1ccccc1CNC(=O)c1ccncc1 | -4.48% | 5.41% | 13.1% | 4.84% | 0.386% | 0% | 12.8% | -3.63% | 2.65% | 4.88% | -2.3%
